Data from the supplement of paper PMC12645437, “Orthogonal IMiD-Degron Pairs Induce Selective Protein Degradation in Cells” (ACS Chemical Biology, 2025).
Over roughly 8,300 sequences, “log2 fold change of degron read counts, EGFP-low vs EGFP+ sorted cells (limma voom), compound-induced degradation” has its median near -1.1; the highest 2% begin near 3.2. Only a selection was taken, and the highest values are over-represented in it overall.

T1: CRBN, Q96SW2
T1 chain: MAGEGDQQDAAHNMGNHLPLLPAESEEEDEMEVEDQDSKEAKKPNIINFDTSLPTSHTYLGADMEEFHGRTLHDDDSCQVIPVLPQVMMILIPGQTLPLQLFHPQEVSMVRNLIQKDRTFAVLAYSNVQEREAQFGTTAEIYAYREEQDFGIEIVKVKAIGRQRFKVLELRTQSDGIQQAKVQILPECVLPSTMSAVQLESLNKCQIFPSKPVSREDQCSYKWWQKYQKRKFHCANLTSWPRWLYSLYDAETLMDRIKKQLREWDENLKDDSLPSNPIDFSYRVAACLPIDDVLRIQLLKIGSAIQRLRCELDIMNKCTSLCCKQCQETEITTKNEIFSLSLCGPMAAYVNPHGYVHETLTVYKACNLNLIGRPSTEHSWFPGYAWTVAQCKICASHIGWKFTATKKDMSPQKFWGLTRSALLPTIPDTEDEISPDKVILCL


Molecular target: T1, CRBN, Q96SW2
Assay: log2 fold change of degron read counts, EGFP-low vs EGFP+ sorted cells (limma voom), compound-induced degradation; higher = more compound-induced degradation of the degron-EGFP fusion; degrons are variants of IKZF1/3 zinc finger 2; compound dose not given here
Settings: Jurkat, 18 h
[1] = compound: compound 19 (5-tert-butyl-thalidomide)
[2] = compound: compound 22 (5-morpholino-thalidomide)
[3] = compound: compound 33 (diphenyl IMiD analogue)
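Also: pooled lentiviral library of zinc finger degron-EGFP fusions in mCherry-positive Jurkat cells, FACS-sorted after compound exposure, with degron abundance counted by next-generation sequencing.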

Sequence | log2 fold change of degron read counts [1] | log2 fold change of degron read counts [2] | log2 fold change of degron read counts [3] | log2 fold change of degron read counts (compound: thalidomide)
FRCNQCGRVFTQKGNLLRHIKL [46F_47R_49N_50Q_52G_53R_54V_55F_67L_, Q9UKT9] | -2.28 | -2.49 | -2.54 | -1.61
FQCPICGRLFTQKGNLLRHIKL [46F_47Q_49P_50I_52G_53R_54L_55F_67L_, Q9UKT9] | -1.51 | -0.0572 | 0.785 | 2.29
FVCEICGAFFTQKGNLLRHIKL [46F_47V_49E_50I_52G_53A_54F_55F_67L_, Q9UKT9] | -0.344 | -0.0422 | 1.09 | 1.08
FICDVCGALFTQKGNLLRHIKL [46F_47I_49D_50V_52G_53A_54L_55F_67L_, Q9UKT9] | -1.82 | -0.923 | 0.0161 | -0.806
FCCPQCGATFTQKGNLLRHIKL [46F_47C_49P_50Q_52G_53A_54T_55F_67L_, Q9UKT9] | -1.19 | -0.971 | 1.49 | -0.551
FLCPICGREFTQKGNLLRHIKL [46F_47L_49P_50I_52G_53R_54E_55F_67L_, Q9UKT9] | -2.12 | -2.2 | -0.686 | 0.04
FNCNICGAIFTQKGNLLRHIKL [46F_47N_49N_50I_52G_53A_54I_55F_67L_, Q9UKT9] | -1.14 | -1.24 | -0.567 | -1.09
FQCDQCGAWFTQKGNLLRHIKL [46F_47Q_49D_50Q_52G_53A_54W_55F_67L_, Q9UKT9] | -2.29 | -2.57 | -1.93 | -1.39
FFCNVCGAAFTQKGNLLRHIKL [46F_47F_49N_50V_52G_53A_54A_55F_67L_, Q9UKT9] | 1.2 | 1.43 | 0.704 | -0.812
FSCPICGAYFTQKGNLLRHIKL [46F_47S_49P_50I_52G_53A_54Y_55F_67L_, Q9UKT9] | 2.23 | 1.26 | 2.17 | 1.38
FNCPICGAYFTQKGNLLRHIKL [46F_47N_49P_50I_52G_53A_54Y_55F_67L_, Q9UKT9] | 2.2 | 1.13 | 0.721 | 0.825
FCCPICGAYFTQKGNLLRHIKL [46F_47C_49P_50I_52G_53A_54Y_55F_67L_, Q9UKT9] | 1.38 | 1.19 | 1.52 | 1.42
FTCPICGAYFTQKGNLLRHIKL [46F_47T_49P_50I_52G_53A_54Y_55F_67L_, Q9UKT9] | 1 | 2.25 | 2.83 | 3.31
FQCPICGAYFTQKGNLLRHIKL [46F_47Q_49P_50I_52G_53A_54Y_55F_67L_, Q9UKT9] | -1.06 | 0.884 | 1.61 | 3.36
